“And” between values parts separate entries of the source, which are not always exact repeats. Equal values may be shown once. Values without a mark were called inactive. Inconclusive results are not listed. Where a call stands in place of a potency, no number is given. The source made the active and inactive calls. Unless noted, calls come from the whole dose curve; as a rule, active = well fitted curve in the direction sought with a large enough effect; inconclusive = small, poorly fitted or top-dose-only effect, or another doubt; inactive = no such curve, though single readings can be large; an effect the other way counts as inactive or inconclusive.
Assays:
[1] = Cellular Toxicity (caspase-3) Renal Proximal Tubule (AID 667); details: Potency: caspase-3 activation;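 note: cells exposed to compound for 16 hours at 37 °C before detection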; note: potency is the fitted concentration of half-maximal effect
Summary of the method: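 In qHTS format, rat primary proximal tubule cells seeded at 1000 per well are exposed to compounds for 16 hours at 37 °C. An increase in Caspase-Glo 3/7 luminescence indicates caspase activation.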

[2] = target: Cytochrome P450 2C9 (Homo sapiens) (UniProt P11712); experiment: qHTS Assay for Inhibitors and Substrates of Cytochrome P450 2C9 (AID 883); note: nearly all actives have a fitted effect of over 60% in size; note: potency is the fitted concentration of half-maximal effect
Cytochrome P450 2C9 (Homo sapiens), sequence (P11712 whole entry, looked up): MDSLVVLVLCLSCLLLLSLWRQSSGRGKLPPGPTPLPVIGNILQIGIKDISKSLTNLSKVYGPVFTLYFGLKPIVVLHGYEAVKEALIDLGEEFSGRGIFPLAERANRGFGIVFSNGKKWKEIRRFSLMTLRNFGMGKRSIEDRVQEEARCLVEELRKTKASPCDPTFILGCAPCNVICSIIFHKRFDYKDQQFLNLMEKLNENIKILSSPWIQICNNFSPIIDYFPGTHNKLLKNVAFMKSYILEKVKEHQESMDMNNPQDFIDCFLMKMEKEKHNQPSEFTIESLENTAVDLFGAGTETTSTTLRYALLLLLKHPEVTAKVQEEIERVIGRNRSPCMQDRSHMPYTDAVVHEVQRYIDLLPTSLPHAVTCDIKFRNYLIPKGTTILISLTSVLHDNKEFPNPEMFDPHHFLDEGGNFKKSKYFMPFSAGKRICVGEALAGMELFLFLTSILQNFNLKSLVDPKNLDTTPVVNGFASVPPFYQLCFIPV
Summary of the method: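 10nM CYP2C9 + 100uM Luciferin-H (=KM), 25mM KPO4; cpd 10 min 37C; NADPH regen, 60 min 37C; stop/detect with P450 Glo-Buffer 20 min; luminescence. Norm. to 57uM sulphaphenazole as full inhibition.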

[3] = target: Cytochrome P450 3A4 (Homo sapiens) (UniProt P08684); experiment: qHTS Assay for Activators of Cytochrome P450 3A4 (AID 885); note: nearly all actives have a fitted effect of over 65% in size
Cytochrome P450 3A4 (Homo sapiens), sequence (P08684 whole entry, looked up): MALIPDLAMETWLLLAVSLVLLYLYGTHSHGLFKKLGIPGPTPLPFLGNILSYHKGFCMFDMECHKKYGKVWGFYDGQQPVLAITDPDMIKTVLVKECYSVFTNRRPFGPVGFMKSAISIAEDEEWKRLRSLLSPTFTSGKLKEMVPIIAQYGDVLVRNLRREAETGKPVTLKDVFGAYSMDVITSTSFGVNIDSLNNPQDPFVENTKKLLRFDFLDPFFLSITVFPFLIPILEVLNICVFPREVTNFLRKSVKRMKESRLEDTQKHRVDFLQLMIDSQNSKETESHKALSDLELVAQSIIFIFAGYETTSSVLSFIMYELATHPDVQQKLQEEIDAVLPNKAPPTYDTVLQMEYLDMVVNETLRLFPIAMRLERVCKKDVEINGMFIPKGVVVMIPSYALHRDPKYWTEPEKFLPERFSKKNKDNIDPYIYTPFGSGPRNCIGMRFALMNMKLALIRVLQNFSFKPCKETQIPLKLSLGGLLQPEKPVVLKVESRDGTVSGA
Summary of the method: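 Human CYP3A4 (20 nM) with Luciferin-PPXE at 25 uM (its KM) in 200 mM KPO4; 10 min compound preincubation, then NADPH regeneration and 60 min reaction at RT. Luciferin read by luminescence; normalized to 57 uM ketoconazole full inhibition.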

[4] = target: Cytochrome P450 2D6 (Homo sapiens) (UniProt P10635); experiment: qHTS Assay for Inhibitors and Substrates of Cytochrome P450 2D6 (AID 891); note: nearly all actives have a fitted effect of over 60% in size; note: potency is the fitted concentration of half-maximal effect
Cytochrome P450 2D6 (Homo sapiens), sequence (P10635 whole entry, looked up): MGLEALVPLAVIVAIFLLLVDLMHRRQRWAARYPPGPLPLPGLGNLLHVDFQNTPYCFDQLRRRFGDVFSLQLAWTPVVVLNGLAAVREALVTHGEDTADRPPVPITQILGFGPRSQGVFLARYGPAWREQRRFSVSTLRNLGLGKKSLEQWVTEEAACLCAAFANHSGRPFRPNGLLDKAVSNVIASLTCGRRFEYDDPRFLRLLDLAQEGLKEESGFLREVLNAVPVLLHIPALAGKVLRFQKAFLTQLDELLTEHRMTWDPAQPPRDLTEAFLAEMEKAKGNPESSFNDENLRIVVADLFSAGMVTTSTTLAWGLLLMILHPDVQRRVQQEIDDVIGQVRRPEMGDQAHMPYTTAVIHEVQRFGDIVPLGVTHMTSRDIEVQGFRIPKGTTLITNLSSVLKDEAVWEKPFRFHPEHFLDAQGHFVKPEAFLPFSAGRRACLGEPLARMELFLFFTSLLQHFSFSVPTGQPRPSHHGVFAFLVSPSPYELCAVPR
Summary of the method: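 Human CYP2D6 (5 nM) with 30 uM Luciferin-ME EGE (at Km) in 100 mM KPO4, compound preincubated 10 min, then NADPH regeneration system for 60 min at room temperature. Luciferin read by luminescence; normalized to 1.43 uM quinidine.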

[5] = Cell Viability - LYMP2-001 (AID 921);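 note: cells exposed to compound for 24 h at 37 °C; nearly all actives have a fitted effect of over 70% in size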; note: potency is the fitted concentration of half-maximal effect
Summary of the method: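 qHTS, 1536-well; lymphoblastoid cells, 24 hr compound, 37 C; ATP by CellTiter-Glo, 30 min RT; luminescence; Hill-fit AC50.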

[6] = MultiTox-Fluor Cytotoxicity Assay - LYMP1-001 - Dead Cells (AID 946); note: potency is the fitted concentration of half-maximal effect
Summary of the method: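 LYMP1-001 lymphoblastoid cells (2500/well) treated 16 h at 37 C. Dead-cell protease cleavage of bis-AAF-R110 read at Ex/Em 485/520. Normalized to DMSO and 15 uM tetraoctylammonium bromide; AC50 from Hill fits.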

[7] = MultiTox-Fluor Cytotoxicity Assay - LYMP1-001 - Live Cells (AID 947)
[8] = Cell Viability - LYMP1-002 - Assay at 16 hr (AID 948); note: potency is the fitted concentration of half-maximal effect
Summary of the method: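 Acute cytotoxicity is scored as a concentration-dependent fall in intracellular ATP in a human lymphoblastoid line (LYMP1-002) after 16 hr compound exposure at 37 C, measured by luciferase luminescence.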

[9] = Confirmation and Secondary Assay for Modulators of Hemoglobin Beta Chain Splicing at IVS2 654 locus (AID 910);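 note: HeLa cells stably carrying EGFP split by mutant beta-globin IVS2-654 intron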
Summary of the method: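 HeLa cells stably expressing EGFP interrupted by β-globin IVS2-654 intron, seeded overnight in Opti-MEM/2% FCS, then treated 2 days at 37 °C. Restored splicing read as total peak GFP intensity per well by laser scanning cytometry (488 nm excitation, 500–520 nm emission); 500 nM antisense PNA as control.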

[10] = target: Muscarinic acetylcholine receptor M1 (Rattus norvegicus) (UniProt P08482); experiment: qHTS Assay for Antagonists of Acetylcholine Muscarinic M1 Receptor: Kinetic Measurement of Intracellular Calcium Response (AID 943);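 note: Fluo-4 calcium signal as peak divided by basal fluorescence over 4 min; series mostly up to about 35 µM; nearly all actives have a fitted effect of over 75% in size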
Muscarinic acetylcholine receptor M1 (Rattus norvegicus), sequence (P08482 whole entry, looked up): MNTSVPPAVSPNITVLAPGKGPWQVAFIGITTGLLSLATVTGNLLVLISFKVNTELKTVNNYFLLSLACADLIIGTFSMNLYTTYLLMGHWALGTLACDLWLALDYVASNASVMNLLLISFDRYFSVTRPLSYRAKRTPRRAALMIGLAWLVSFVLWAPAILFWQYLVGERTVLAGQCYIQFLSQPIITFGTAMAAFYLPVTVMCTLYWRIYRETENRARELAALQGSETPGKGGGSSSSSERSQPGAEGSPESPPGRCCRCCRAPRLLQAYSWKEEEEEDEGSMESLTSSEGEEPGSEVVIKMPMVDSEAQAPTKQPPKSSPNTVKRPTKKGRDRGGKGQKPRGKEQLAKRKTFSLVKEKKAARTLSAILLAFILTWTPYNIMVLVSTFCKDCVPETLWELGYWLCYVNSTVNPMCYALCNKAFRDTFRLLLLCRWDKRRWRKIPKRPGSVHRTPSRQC
Summary of the method: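 CHO cells stably expressing rat M1 were loaded with no-wash Fluo-4 dye for 1 h at 37C, pre-incubated 10 min with compound, then challenged with EC80 carbachol (100 nM final); kinetic calcium read 4 min, peak/basal ratio.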

[11] = target: Muscarinic acetylcholine receptor M1 (Rattus norvegicus) (UniProt P08482); experiment: qHTS Assay for Antagonists of Acetylcholine Muscarinic M1 Receptor: Measurement of IP-One Response (AID 944); note: nearly all actives have a fitted effect of over 75% in size
Summary of the method: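 CHO cells expressing rat M1 receptor, recovered overnight, were pre-incubated 10 min with compound, then stimulated 30 min with carbachol at EC80 (200 nM) in LiCl-containing buffer, pH 7.4. IP1 accumulation was read by HTRF (620/665 nm).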

[12] = target: Pyruvate kinase (Leishmania mexicana) (UniProt Q27686); experiment: qHTS Validation Assay for Inhibitors of Leishmania Mexicana Pyruvate Kinase (AID 945); note: potency is the fitted concentration of half-maximal effect
Pyruvate kinase (Leishmania mexicana), sequence (Q27686 2-499 E452W): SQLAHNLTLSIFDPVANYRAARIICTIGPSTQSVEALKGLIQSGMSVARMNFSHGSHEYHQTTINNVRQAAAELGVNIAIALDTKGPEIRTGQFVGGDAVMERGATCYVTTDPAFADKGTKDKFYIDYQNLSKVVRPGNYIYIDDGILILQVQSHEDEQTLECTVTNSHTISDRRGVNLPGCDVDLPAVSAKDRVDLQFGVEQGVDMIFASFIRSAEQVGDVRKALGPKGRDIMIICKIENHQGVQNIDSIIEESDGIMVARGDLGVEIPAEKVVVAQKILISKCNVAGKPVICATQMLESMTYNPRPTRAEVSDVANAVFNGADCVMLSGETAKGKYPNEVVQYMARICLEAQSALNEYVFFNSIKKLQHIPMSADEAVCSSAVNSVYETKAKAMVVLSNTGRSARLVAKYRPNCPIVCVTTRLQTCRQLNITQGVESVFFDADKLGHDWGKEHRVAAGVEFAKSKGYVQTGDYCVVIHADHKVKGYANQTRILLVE
Summary of the method: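 Pyruvate kinase activity of E451W LmPYK (0.2 nM) was followed as ATP output after 1 h at room temperature with 0.5 mM PEP and 0.1 mM ADP, detected by PKLight luminescence.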

[13] = target: Guanine nucleotide-binding protein G(i) subunit alpha-1 (Homo sapiens) (UniProt P63096); experiment: qHTS Assay for Inhibitors of RGS12 GoLoco Motif Activity (Green Fluorophore) (AID 879);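 note: negative values mean loss of peptide binding seen as reduced polarization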
Guanine nucleotide-binding protein G(i) subunit alpha-1 (Homo sapiens), sequence (P63096 whole entry, looked up): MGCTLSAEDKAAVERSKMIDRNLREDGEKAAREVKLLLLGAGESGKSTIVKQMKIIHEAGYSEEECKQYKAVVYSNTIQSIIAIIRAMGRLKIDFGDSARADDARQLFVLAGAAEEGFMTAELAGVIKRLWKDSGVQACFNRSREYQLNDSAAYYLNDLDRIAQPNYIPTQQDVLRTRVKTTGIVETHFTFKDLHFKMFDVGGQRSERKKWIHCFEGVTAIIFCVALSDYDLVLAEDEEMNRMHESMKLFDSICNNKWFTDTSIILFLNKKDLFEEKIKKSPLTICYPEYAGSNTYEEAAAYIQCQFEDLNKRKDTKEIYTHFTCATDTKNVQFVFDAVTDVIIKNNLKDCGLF
Summary of the method: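 Fluorescence polarization assay: 50 nM Gαi1 with 10 nM FITC-labeled RGS12 GoLoco peptide in 10 mM Tris pH 7.5, 150 mM NaCl, 0.1 mM GDP, 0.05% NP40, 10 min at room temperature with compound.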

[14] = target: Cytochrome P450 3A4 (Homo sapiens) (UniProt P08684); experiment: qHTS Assay for Inhibitors and Substrates of Cytochrome P450 3A4 (AID 884); note: nearly all actives have a fitted effect of over 50% in size; note: potency is the fitted concentration of half-maximal effect
Summary of the method: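 20 nM human CYP3A4 with 25 uM Luciferin-PPXE (at KM) in 200 mM KPO4, preincubated 10 min with compound; NADPH regeneration started a 60 min RT reaction. Luciferin detected by luminescence, normalized to 57 uM ketoconazole as full inhibition.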

[15] = qHTS Assay for Identification of Small Molecule Antagonists for NFkB Signaling Pathway (AID 895; active = well fitted inhibition curve with a large enough effect in the signal ratio, with a control signal flat, not every such curve was filed as active; the % refers to the signal ratio; note: potency is the fitted concentration of half-maximal effect)
Summary of the method: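 ME-180 NFkB-bla cells (beta-lactamase under NFkB response element), plated overnight, treated with compound then 10 pM TNF alpha (about EC50) for 5 hrs at 37 C. LiveBLAzer FRET read at 460/530 nm emission, 405 nm excitation.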

[16] = qHTS Assay for Identification of Small Molecule Agonists for Thrombopoietin (TPO) Signaling Pathway (AID 917); note: potency is the fitted concentration of half-maximal effect
Summary of the method: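 We measured Glycoprotein IIb promoter–luciferase output in IL-3-starved Ba/F3 murine cells expressing the human TPO receptor after 24 hrs at 37 C with compounds and 26 pM TPO.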

[17] = Confirmation and Secondary Assay for Modulators of Hemoglobin Beta Chain Splicing at IVS2 705 locus (AID 930);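 note: HeLa cells stably expressing the EGFP-705 splicing reporter; GFP fluorescence per well restored by corrected splicing of the IVS2-705 intron in EGFP; series mostly up to about 46 µM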
Summary of the method: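 Assay measures total GFP intensity per well in HeLa EGFP-705 cells after 2 days with compound; mis-splicing normally truncates EGFP, so fluorescence indicates corrected splicing.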

[18] = qHTS Assay for Identification of Small Molecule Agonists for Hypoxia Response Element Signaling Pathway (AID 914; active = well fitted activation curve with a large enough effect in the signal ratio, with a control signal flat, not every such curve was filed as active; the % refers to the signal ratio); details: ME-180 HRE-bla reporter, beta-lactamase ratio, CoCl2, 17 h; stronger effect = higher value
Summary of the method: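 Compounds in a titration series were added to ME-180 reporter cells alongside an EC50 level of CoCl2. After 17 hours, beta-lactamase activity was read as the 460nm/530nm emission ratio of CCF4, giving AC50 values.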

[19] = qHTS Assay for Identification of Small Molecule Agonists for NFkB Signaling Pathway (AID 928; calls by dose curve); details: NFkB beta-lactamase reporter cells, blue/green ratio
Summary of the method: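 ME-180 NFkB-bla cells carry a beta-lactamase reporter under an NFkB response element. Compound plus 10 pM TNF alpha (final) was applied for 5 hrs at 37 C. After 2 hrs with LiveBLAzer substrate, 460/530 nm emission was read at 405 nm excitation.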

[20] = qHTS Assay for Identification of Small Molecule Antagonists for Thrombopoietin (TPO) Signaling Pathway (AID 918); details: TPO-dependent cell signaling reporter, antagonist mode; note: potency is the fitted concentration of half-maximal effect; nearly all actives have a fitted effect of over 60% in size
Summary of the method: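 Murine Ba/F3 cells stably expressing human TPO receptor and a Glycoprotein IIb promoter–luciferase reporter were IL-3-starved overnight, treated with compounds plus TPO (26 pM final, its EC50) for 24 hrs at 37 C, then read by luminescence.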

O=c1c(O)c(-c2ccc(O)cc2)oc2cc(O)cc(O)c12
Potency [1]: inactive | Potency [2]: 15.8 µM (active) | outcome [3]: inactive | Potency [4]: 15.8 µM (active) | Potency [5]: inactive | Potency [6]: inactive | outcome [7]: inactive | Potency [8]: inactive

O=c1cc(-c2ccc(O)cc2)oc2cc(O)cc(O)c12
Potency [1]: inactive | Potency [2]: inactive | outcome [3]: inactive | outcome [9]: inactive | Potency [5]: inactive | outcome [10]: inactive | outcome [11]: inactive | Potency [12]: 12.6 µM (active) | Potency [6]: 79.4 µM (active)

CC(=O)N[C@@H](CS)C(=O)O
outcome [13]: inactive | Potency [14]: inactive | outcome [10]: inactive | Potency [12]: inactive

CC(=O)c1ccc(S(=O)(=O)NC(=O)NC2CCCCC2)cc1
Potency [1]: inactive | outcome [13]: inactive | Potency [2]: inactive | Potency [14]: inactive | Potency [4]: inactive | Potency [15]: inactive | Potency [16]: inactive | Potency [5]: inactive | outcome [10]: inactive | Potency [12]: inactive | Potency [6]: inactive | outcome [7]: inactive | Potency [8]: inactive

CCn1cc(C(=O)O)c(=O)c2ccc(C)nc21
Potency [1]: inactive | outcome [9]: inactive | Potency [5]: inactive | outcome [17]: inactive | Potency [6]: inactive | outcome [7]: inactive | Potency [8]: inactive

CCN(CC)C(=O)c1ccc(O)c(OC)c1
outcome [13]: inactive | Potency [2]: inactive | Potency [14]: inactive | Potency [4]: inactive | Potency [16]: inactive | outcome [10]: inactive | outcome [11]: inactive | Potency [12]: inactive

O=C1NCC2(CCN(CCc3ccccc3)CC2)O1
outcome [13]: inactive | Potency [14]: inactive | outcome [9]: inactive | Potency [16]: inactive | outcome [17]: inactive | Potency [12]: inactive

O=C(O)Cc1cccc2ccccc12
Potency [1]: inactive | Potency [14]: inactive | Potency [5]: inactive | Potency [6]: inactive | outcome [7]: inactive | Potency [8]: inactive

O=C1NC(=O)C(c2ccccc2)(c2ccccc2)N1
Potency [1]: inactive | outcome [13]: inactive | Potency [14]: inactive | outcome [9]: inactive | Potency [16]: inactive | Potency [5]: inactive | outcome [17]: inactive | Potency [12]: inactive | Potency [6]: inactive | Potency [8]: inactive

COc1cccc(-c2cc(=O)c3ccccc3o2)c1N
outcome [13]: inactive | Potency [14]: 7.94 µM (active) | outcome [3]: inactive | Potency [15]: inactive | Potency [16]: 0.398 µM (active) | outcome [11]: inactive | Potency [12]: 12.6 µM (active)

CCCNC(=O)NS(=O)(=O)c1ccc(Cl)cc1
Potency [1]: inactive | outcome [13]: inactive | Potency [2]: inactive | Potency [14]: inactive | outcome [3]: inactive | Potency [4]: inactive | outcome [9]: inactive | activation [18]: -1.93% and -16.9% and -21.4% | Potency [16]: inactive | Potency [5]: inactive | Potency [19]: 0.447 µM (active) | outcome [17]: inactive | Potency [12]: inactive | Potency [6]: inactive | outcome [7]: inactive | Potency [8]: inactive

CC(=O)CCCCn1c(=O)c2c(ncn2C)n(C)c1=O
outcome [13]: inactive | Potency [2]: inactive | Potency [14]: inactive | Potency [4]: inactive | outcome [9]: inactive | Potency [16]: inactive | outcome [17]: inactive | outcome [11]: inactive | Potency [12]: inactive

CC(C)OC(=O)C(C)(C)Oc1ccc(C(=O)c2ccc(Cl)cc2)cc1
outcome [13]: inactive | Potency [2]: 5.01 µM (active) | Potency [14]: inactive | Potency [4]: inactive | outcome [9]: inactive | Potency [16]: inactive | outcome [17]: inactive

C[N+](C)(C)CCCCCC[N+](C)(C)C
outcome [13]: inactive | Potency [2]: inactive | Potency [14]: inactive | outcome [9]: inactive | Potency [16]: inactive | outcome [17]: inactive | outcome [10]: inactive | outcome [11]: inactive | Potency [12]: inactive

CCN(CC)CCOC(=O)c1ccc(N)cc1
outcome [13]: inactive | Potency [14]: inactive | Potency [15]: inactive | outcome [9]: inactive | Potency [16]: inactive | outcome [17]: inactive | Potency [12]: inactive

CC1=C(/C=C/C(C)=C/C=C/C(C)=C/C(=O)Nc2ccc(O)cc2)C(C)(C)CCC1
Potency [1]: 31.6 µM (active) | outcome [13]: inactive | Potency [15]: 6.31 µM (active) | Potency [20]: 10 µM (active) | Potency [5]: 39.8 µM (active) | outcome [10]: inactive | outcome [11]: inactive | Potency [12]: inactive | Potency [6]: 79.4 µM (active) | Potency [8]: 50.1 µM (active)

O=C(O)c1cc(O)c2c(c1)C(=O)c1cccc(O)c1C2=O
Potency [1]: inactive | Potency [14]: inactive | outcome [3]: inactive | Potency [5]: inactive | Potency [6]: inactive | outcome [7]: inactive | Potency [8]: inactive

CCN1CCC[C@H]1CNC(=O)c1cc(S(N)(=O)=O)ccc1OC
outcome [13]: inactive | Potency [14]: inactive | Potency [16]: inactive | Potency [12]: inactive
